Source: PubChem BioAssay
SKKanGAS inh = SKKanGAS growth inhibition; inhibition, % at 7.5 µM; S. pyogenes SKKanGAS, kanamycin growth, BacTiter-Glo, 6 h; 300,000 compounds, 1.3% hits;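 active means mean replicate score, as percent of positive control median, at least 50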;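 further: strain carries kanamycin resistance gene driven by streptokinase promoter and grows in 40 µg/ml kanamycin; loss of luminescence reflects streptokinase promoter inhibition or plain growth inhibition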
TIM10 inh = inhibits growth of TIM10 yeast strain; 330,000 compounds, 1.4% hits; inhibition, % at 10 µM; S. cerevisiae TIM10 strain growth, BacTiter-Glo luminescence, 24 h; AID 463195;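 active means inhibition of 40% or more at the single tested concentration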;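 further: wild-type TIM10 isogenic control strain grown at permissive 25 °C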
NALP1 inh = inhibitors of NALP1 inflammasome in yeast. S. cerevisiae NALP1/ASC/caspase-1 growth, X-gal OD620, 72 h. inhibition, % at 10 µM. 280,000 compounds, 0.61% hits; in the data active means inhibition mostly above about 24%, no sharp cut-off; inactive means mostly below about 32%
tim23-1 inh = inhibits growth of tim23-1 mutant yeast; S. cerevisiae tim23-1 growth, BacTiter-Glo luminescence, 24 h; inhibition, % at 20 µM; 330,000 compounds, 1.3% hits; AID 463212;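 active means growth inhibition of the mutant yeast at or above 50%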;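 further: temperature-sensitive mutant grown at 25 °C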
tim10-1 inh = tim10-1 yeast growth inhibition; S. cerevisiae tim10-1 ts strain growth, BacTiter-Glo, 24 h; inhibition, % at 20 µM; 330,000 compounds, 2.2% hits; AID 463190;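 active means inhibition of at least 40%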;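 further: mutant grown at 25 °C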
PfHsp90 set2 = inhibits growth of yeast expressing Plasmodium falciparum Hsp90. AID 504621. S. cerevisiae expressing PfHsp90, BacTiter-Glo ATP, 48 h; yeast lacking PDR1 and PDR3 efflux regulators. inhibition, % at 9.4 µM. 310,000 compounds, 0.32% hits;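 active means every replicate shows inhibition above about 80%, whatever the replicate mean, limit read from the data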
A number is an active result; n = inactive; x = no result shown. Most compounds without a hit are left out; they make up all but 4.8% or so of the library.

SMILES	SKKanGAS inh	TIM10 inh	NALP1 inh	tim23-1 inh	tim10-1 inh	PfHsp90 set2
Cc1cc(NC(=O)c2sc(Nc3ccc(F)cc3)nc2N)no1	n	n	n	n	n	n
COc1ccccc1C1CCN(Cc2ccccc2Cl)CC1	n	n	n	n	n	n
Cc1ccc2cccc(NS(=O)(=O)c3ccccc3)c2n1	54.9	n	n	n	n	x
CC(=O)Nc1ccc(NC(=O)C(C)OC(=O)/C=C/c2ccc3c(c2)OCO3)cc1 (stereo not drawn)	n	n	x	n	n	n
Cc1cccc(/C(N)=N/OC(=O)c2cccnc2)c1	n	n	n	n	n	n
COc1ccc(CNC(=O)C2CCCN(Cc3nc(-c4cccc(C)c4)oc3C)C2)cc1 (stereo not drawn)	n	n	28	n	n	n
Cc1cc(NS(=O)(=O)c2ccc(NC(=O)CSc3nc4sc(C)c(C)c4c(=O)[nH]3)cc2)no1	54	n	n	n	n	n
C/C(=N\Nc1nc2ccccc2[nH]1)c1ccc2c(c1)OCO2	58	n	n	n	n	n
CN(CC(=O)Nc1ccccc1Br)C(=O)c1cc(Cl)nc2ccccc12	x	n	x	n	n	n
O=c1c2ccccc2sn1-c1cc(S(=O)(=O)N2CCOCC2)ccc1N1CCOCC1	76	n	30	n	n	n
COc1ccc(S(=O)(=O)/C(C#N)=C/Nc2cccc(OC)c2)cc1	n	n	n	n	n	n
Cc1ccc(S(=O)(=O)Cc2ccc(C(=O)N3CCC(C)CC3)cc2)cc1	n	n	n	n	n	n
CC(=O)Nc1ccc(NC(=S)NC(=O)C2CCCC2)cc1	n	n	32	n	n	n
O=C(O)c1ccc(NC(=S)NC(=O)c2ccc(-c3ccc(Br)cc3)o2)cc1	55	x	n	x	x	x
CC(C)Cn1c(N)c(C(=O)CSc2ccccc2)c(=O)n(C)c1=O	n	x	n	x	x	n
C=CCn1c(SCc2c(C)noc2C)nc2sc3c(c2c1=O)CCCCC3	54	n	n	n	n	x
COc1cccc(C(=O)Nc2nnc(-c3ccc(Cl)cc3)o2)c1	88	n	n	n	n	n
COc1ccc(N2C(=O)CC(N(C)CCc3ccc(OC)c(OC)c3)C2=O)cc1 (stereo not drawn)	n	n	41	n	n	n
O=C(CCN1CCN(Cc2ccccc2)CC1)NNC(=O)Nc1cccc([N+](=O)[O-])c1	n	n	25.7	n	n	n
Clc1cc2nc(-c3cccnc3Cl)[nH]c2cc1Cl	n	n	n	n	n	n
COC(=O)CSc1nc(N2CCOCC2)c2c(c1C#N)CC(C)(C)N(C)C2	n	n	n	n	n	n
CCOc1ccccc1NC(=O)/C=C/c1ccccc1[N+](=O)[O-]	n	n	n	n	n	n
O=C(CCc1nc2cccnc2n1Cc1ccccc1)N1CCOCC1	n	n	36	n	n	n
O=[N+]([O-])c1cccc(-c2nc(-c3cccs3)c(-c3cccs3)[nH]2)c1	n	n	n	n	n	n
CC(C)C(Sc1nc(-c2ccccc2)cc(-c2ccccc2)c1C#N)C(=O)O (stereo not drawn)	53	n	n	n	n	n
SMILES	SKKanGAS inh	TIM10 inh	NALP1 inh	tim23-1 inh	tim10-1 inh	PfHsp90 set2
CCc1nccn1S(=O)(=O)c1ccc(OC)c(C)c1C	n	n	34.1	n	n	n
O=C(c1cc2ccccn2n1)N1CCN(Cc2ccccc2)CC1	n	n	34	n	n	n
F[B-](F)(F)c1cc2cc(Br)ccc2s1	x	x	x	x	x	117
CC(C)(C)NCC(=O)c1c[nH]c2ccccc12	n	n	30	n	n	n
Cc1ccnc(SCCn2c(N3CCN(C)CC3)nc3c2c(=O)n(C)c(=O)n3C)n1	n	n	n	n	n	n
Cc1ccc(NC(=O)Cn2nnc(C(=O)Nc3ccc(F)c(Cl)c3)c2N)cc1	n	n	37	n	n	n
COc1ccc(-c2csc(Nc3ccc(C)cn3)n2)cc1OC	n	n	n	n	n	n
COc1ccc(C(=O)Nc2nnc(SCC(=O)NCc3ccco3)s2)c(OC)c1	n	n	n	n	n	n
Cc1nn(C(=O)c2cccs2)c(N)c1-c1ccccc1	n	n	n	n	n	n
N=C1/C(=C\c2ccc(-c3cccc(C(=O)O)c3)o2)C(=O)N=C2SC=C(c3ccccc3)N12	79	n	n	n	n	n
Cc1nonc1NC(=O)CSc1nnc(-c2ccoc2C)n1-c1cccc(Cl)c1	n	n	44	n	n	n
Cc1ccc2nc(-c3ccncc3)cc(-c3ccccc3)c2c1	n	n	34	n	n	n
O=S(=O)(c1ccc(NC(=S)N/N=C/c2ccc(O)c(O)c2)cc1)N1CCOCC1	n	n	n	n	n	n
